PubChem BioAssay (Tox21)
Results filed as inconclusive are left out. The source made the active and inactive calls. Unless noted, calls follow the shape of the full dose curve.

Tests used:
[1] = Nuclear factor erythroid 2-related factor 2/antioxidant responsive element (Nrf2/ARE) small molecule agonists: qHTS cell viability counter screen in human keratinocytes (AID 1919968; active = well fitted curve in the direction sought with a large enough effect in the repeat runs; an effect the other way counts as inactive or inconclusive; also: nearly all actives have a fitted effect of over 55% in size; also: potency is read from the fitted curve at half-maximal effect)
Method in brief: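 HaCaT ARE reporter line, 1,500 cells/well; 5 h settle, 37 C/5% CO2; cpd in DMSO pinned; 23 h exposure; CellTiter-Fluor, 1 h; fluorescence.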

[2] = Nuclear factor erythroid 2-related factor 2/antioxidant responsive element (Nrf2/ARE) small molecule agonists: luciferase reporter gene qHTS assay in human keratinocytes (AID 1919969); also: nearly all actives have a fitted effect of over 35% in size; also: potency is read from the fitted curve at half-maximal effect
[3] = target: Gonadotropin-releasing hormone receptor (Homo sapiens) (UniProt P30968); test: Human gonadotropin-releasing hormone receptor (GnRHR) small molecule agonists, calcium flux assay in GnRHR-HEK293 cells (AID 1920063); also: nearly all actives have a fitted effect of over 35% in size
Chain of Gonadotropin-releasing hormone receptor (Homo sapiens) (P30968 whole entry, looked up): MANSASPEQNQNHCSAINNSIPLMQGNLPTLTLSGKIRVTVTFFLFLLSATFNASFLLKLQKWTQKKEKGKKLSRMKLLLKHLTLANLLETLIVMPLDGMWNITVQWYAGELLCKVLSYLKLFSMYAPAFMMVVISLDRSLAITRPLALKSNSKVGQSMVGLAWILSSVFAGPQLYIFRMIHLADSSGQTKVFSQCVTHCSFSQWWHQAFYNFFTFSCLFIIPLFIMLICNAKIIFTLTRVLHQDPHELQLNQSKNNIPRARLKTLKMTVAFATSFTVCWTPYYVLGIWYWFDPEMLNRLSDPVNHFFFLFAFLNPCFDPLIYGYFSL
Method in brief: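 GnRHR-HEK293, 1500 cells/well, 18 h 37 C/5% CO2; Ca dye 1 h 37 C; cpd pinned (DMSO), agonist mode; kinetic FL 480/540, 3 min, 1 s reads; 15 conc, n=3.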

[4] = target: KiSS-1 receptor (Homo sapiens) (UniProt Q969F8); test: Human kisspeptin (KISS1R) small molecule agonists, calcium flux assay in KISS1R-HEK293 cells (AID 1920064; active = well fitted curve in the direction sought with a large enough effect in the repeat runs; an effect the other way counts as inactive or inconclusive)
Chain of KiSS-1 receptor (Homo sapiens) (Q969F8 whole entry, looked up): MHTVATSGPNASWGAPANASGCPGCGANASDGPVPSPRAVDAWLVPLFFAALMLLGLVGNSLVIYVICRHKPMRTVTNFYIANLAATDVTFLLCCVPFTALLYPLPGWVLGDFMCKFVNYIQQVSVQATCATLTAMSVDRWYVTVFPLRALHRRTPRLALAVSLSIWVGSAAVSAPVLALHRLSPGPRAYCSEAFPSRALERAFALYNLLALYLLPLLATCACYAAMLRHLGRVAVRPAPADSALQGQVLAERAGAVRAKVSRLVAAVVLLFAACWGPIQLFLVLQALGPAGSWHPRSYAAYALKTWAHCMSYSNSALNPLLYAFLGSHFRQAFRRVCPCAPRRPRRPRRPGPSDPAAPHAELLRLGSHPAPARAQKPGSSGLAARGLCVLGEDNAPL
Method in brief: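 Stable human KISS1R HEK293 line; 18 h plating, 37 C/5% CO2; calcium dye 1 h 37 C; compound pin transfer; kinetic fluorescence Ex/Em 480/540, 3 min.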

[5] = G protein-coupled receptor (GPCR) small molecule agonists, calcium flux assay: HEK293 wild type cell line counter screen (AID 1920065)
Method in brief: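 Kinetic fluorescence at Ex/Em 480/540, recorded every second over 3 min, served as the read-out after compound addition. Each compound was tested at 15 concentrations in triplicate on cells pre-loaded with calcium dye for 1 h.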

[6] = p53 small molecule agonists, cell-based qHTS assay with human liver microsomes (AID 1963577);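 also: p53 response element beta-lactamase reporter cells with liver microsomes plus NADPH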
Method in brief: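 HLM-supplemented p53RE-bla reporter assay: 16 h compound exposure at 37 C, microsomes and NADPH each 0.5 mg/mL final, read by fluorescence intensity.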

[7] = p53 small molecule agonists, cell-based qHTS assay with rat liver microsomes (AID 1963578)
Method in brief: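 Quantitative HTS of the Tox21 10K library: p53RE-bla cells, rat liver microsomes plus NADPH at 0.5 mg/mL final each, 16 h at 37 C, beta-lactamase fluorescence detection.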

[8] = p53 small molecule agonists, cell-based qHTS assay with human liver microsomes: qHTS cell viability counter screen (AID 1963579); also: nearly all actives have a fitted effect of over 45% in size
Method in brief: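 Viability of p53RE-bla cells is measured as CellTiter-Glo luminescence following a 16 h, 37 C incubation with compound, liver microsomes from human donors and NADPH.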

[9] = p53 small molecule agonists, cell-based qHTS assay with rat liver microsomes: qHTS cell viability counter screen (AID 1963580); also: nearly all actives have a fitted effect of over 45% in size
Method in brief: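 HCT-116 p53RE-bla, 4,000 cells/well, 5 h pre-incubation; cpd + rat liver microsomes 0.5 mg/mL + NADPH 0.5 mg/mL (final); 16 h, 37 C; CellTiter-Glo, 30 min RT; luminescence.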

[10] = p53 small molecule agonists, cell-based qHTS assay: qHTS cell viability counter screen (AID 1963581); also: nearly all actives have a fitted effect of over 45% in size
Method in brief: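 HCT-116 p53RE-bla cells, 4,000/well, plated 5 h before compound pin transfer; 16 h at 37 C; bla substrate 2 h RT; then CellTiter-Glo, 30 min RT, luminescence.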

[11] = p53 small molecule agonists, cell-based qHTS assay (AID 1963582; active = well fitted activation curve with a large enough effect in the signal ratio in the repeat runs, not every such curve was filed as active; the % refers to the signal ratio)
Method in brief: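 Reporter line: p53RE-bla. Pre-incubation 5 h, 37 C, 5% CO2; compound (DMSO, pin tool) 16 h, 37 C; B/G FRET substrate 2 h RT; fluorescence intensity read.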

[12] = target: 5-hydroxytryptamine receptor 2A (Homo sapiens) (UniProt P28223); test: 5-hydroxytryptamine receptor 2A (HTR2A) small molecule antagonists, cell-based qHTS assay (AID 1963586); also: nearly all actives have a fitted effect of over 45% in size
Chain of 5-hydroxytryptamine receptor 2A (Homo sapiens) (P28223 whole entry, looked up): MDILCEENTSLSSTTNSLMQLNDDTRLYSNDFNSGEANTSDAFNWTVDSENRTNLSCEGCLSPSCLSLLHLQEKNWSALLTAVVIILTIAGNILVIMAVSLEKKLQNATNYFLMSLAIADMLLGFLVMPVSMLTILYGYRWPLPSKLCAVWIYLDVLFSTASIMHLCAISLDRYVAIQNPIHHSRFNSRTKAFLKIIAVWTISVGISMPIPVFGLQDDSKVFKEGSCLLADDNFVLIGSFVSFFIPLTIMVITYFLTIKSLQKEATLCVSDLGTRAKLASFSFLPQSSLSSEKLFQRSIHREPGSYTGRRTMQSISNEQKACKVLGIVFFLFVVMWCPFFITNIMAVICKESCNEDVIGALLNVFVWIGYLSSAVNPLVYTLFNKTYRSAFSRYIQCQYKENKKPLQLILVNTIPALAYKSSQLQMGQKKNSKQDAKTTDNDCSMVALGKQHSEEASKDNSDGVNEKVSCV
Method in brief: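 Antagonist-mode intracellular calcium assay: DOI (4 nM) added after 5 min compound pre-incubation at room temperature to dye-loaded HTR2A-CHO cells. Fluorescence followed for 3 min, sampled every second.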

[13] = target: 5-hydroxytryptamine receptor 2A (Homo sapiens) (UniProt P28223); test: 5-hydroxytryptamine receptor 2A (HTR2A) small molecule agonists, cell-based qHTS assay (AID 1963587); also: nearly all actives have a fitted effect of over 30% in size
Method in brief: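 Kinetic calcium-flux fluorescence (2 min, 1 sec intervals) after compound addition in agonist mode. HTR2A-CHO cells were cultured 18 h, then dye-loaded 1 h at 37 C.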

[14] = target: Muscarinic acetylcholine receptor M1 (Homo sapiens) (UniProt P11229); test: Cholinergic receptor muscarinic 1 (CHRM1) small molecule antagonists, cell-based qHTS assay (AID 1963588); also: nearly all actives have a fitted effect of over 40% in size
Chain of Muscarinic acetylcholine receptor M1 (Homo sapiens) (P11229 whole entry, looked up): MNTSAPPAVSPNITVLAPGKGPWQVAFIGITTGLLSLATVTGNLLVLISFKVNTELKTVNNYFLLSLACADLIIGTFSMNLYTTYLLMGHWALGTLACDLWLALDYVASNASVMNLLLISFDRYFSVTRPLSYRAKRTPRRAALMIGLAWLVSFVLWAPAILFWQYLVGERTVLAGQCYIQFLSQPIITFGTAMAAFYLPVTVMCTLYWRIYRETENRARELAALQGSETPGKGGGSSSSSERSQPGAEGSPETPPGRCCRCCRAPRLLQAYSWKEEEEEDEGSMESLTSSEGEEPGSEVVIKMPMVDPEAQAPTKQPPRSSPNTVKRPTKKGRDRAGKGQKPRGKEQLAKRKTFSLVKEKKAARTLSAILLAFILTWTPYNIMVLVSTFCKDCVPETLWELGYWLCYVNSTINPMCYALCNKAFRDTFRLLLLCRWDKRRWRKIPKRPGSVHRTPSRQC
Method in brief: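 CHRM1-CHO calcium-flux assay, antagonist mode. Cells were seeded 18 h, dye-loaded 1 h at 37 C and given compound for 5 min at RT, then acetylcholine was added at 50nM. FDSS fluorescence was read 3 min; 15 concentrations, three runs.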

[15] = target: Muscarinic acetylcholine receptor M1 (Homo sapiens) (UniProt P11229); test: Cholinergic receptor muscarinic 1 (CHRM1) small molecule agonists, cell-based qHTS assay (AID 1963589); also: nearly all actives have a fitted effect of over 35% in size; also: potency is read from the fitted curve at half-maximal effect
Method in brief: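 Human M1 in stable CHO line; 18 h plating, 1 h dye load 37 C; cpd added (agonist mode); Ca2+ fluorescence kinetic read, 1 s intervals; 15 conc, 3 runs.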

[16] = target: Beta-2 adrenergic receptor (Homo sapiens) (UniProt P07550); test: Adrenergic beta2 receptor (ADRB2) small molecule antagonists, cell-based qHTS assay (AID 1963592); also: series mostly up to about 92 µM; nearly all actives have a fitted effect of over 50% in size
Chain of Beta-2 adrenergic receptor (Homo sapiens) (P07550 whole entry, looked up): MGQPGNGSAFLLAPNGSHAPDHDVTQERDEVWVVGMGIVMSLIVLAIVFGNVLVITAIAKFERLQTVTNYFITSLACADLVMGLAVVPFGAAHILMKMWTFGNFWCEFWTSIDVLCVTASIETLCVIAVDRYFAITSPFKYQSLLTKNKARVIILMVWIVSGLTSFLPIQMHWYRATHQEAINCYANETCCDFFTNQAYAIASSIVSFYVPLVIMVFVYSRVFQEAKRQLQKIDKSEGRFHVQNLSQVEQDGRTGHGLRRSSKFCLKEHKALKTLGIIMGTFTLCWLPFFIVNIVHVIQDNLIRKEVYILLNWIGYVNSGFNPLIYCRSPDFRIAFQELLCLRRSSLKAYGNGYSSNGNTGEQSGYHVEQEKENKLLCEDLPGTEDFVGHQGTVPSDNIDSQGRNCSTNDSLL
Method in brief: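 Cells (CHO, stable ADRB2 overexpression) incubated 18-20hr at 37C; compounds added from DMSO; agonist mix (1nM isoproterenol, 100uM IBMX, 25uM Ro-20-1724) added; 0.5hr RT; d2-cAMP and anti-cAMP-cryptate added; 1hr RT; 665/615 nm read.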

[17] = target: D(2) dopamine receptor (Homo sapiens) (UniProt P14416); test: Dopamine D2 receptor (DRD2) small molecule agonists, cell-based qHTS assay (AID 1963594); also: nearly all actives have a fitted effect of over 35% in size
Chain of D(2) dopamine receptor (Homo sapiens) (P14416 whole entry, looked up): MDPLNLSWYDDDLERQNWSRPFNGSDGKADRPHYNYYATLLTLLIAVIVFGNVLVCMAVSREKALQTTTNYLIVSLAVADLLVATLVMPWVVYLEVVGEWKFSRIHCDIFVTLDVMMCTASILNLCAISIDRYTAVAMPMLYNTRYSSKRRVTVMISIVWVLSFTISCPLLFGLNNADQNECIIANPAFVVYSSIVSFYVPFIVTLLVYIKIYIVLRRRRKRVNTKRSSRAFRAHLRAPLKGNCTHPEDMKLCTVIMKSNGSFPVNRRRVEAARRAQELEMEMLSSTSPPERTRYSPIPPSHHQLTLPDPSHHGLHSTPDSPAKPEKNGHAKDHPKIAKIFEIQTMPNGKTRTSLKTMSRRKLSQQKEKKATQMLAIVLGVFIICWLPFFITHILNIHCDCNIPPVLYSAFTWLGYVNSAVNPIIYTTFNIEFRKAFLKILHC
Method in brief: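 cAMP accumulation in DRD2-HEK293 cells measured by HTRF after 1 h detection; compounds added 10 min before NKH477 (200nM […]) forskolin-analogue stimulation, 30 min at room temperature, with Ro20-1724 present at 0.1 mM final.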

[18] = cAMP Responsive Elements (CRE) small molecule antagonists, cell-based qHTS assay (AID 1963591; active = well fitted inhibition curve with a large enough effect in the signal ratio in the repeat runs, not every such curve was filed as active; the % refers to the signal ratio)
Method in brief: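 Beta-lactamase reporter read by FRET substrate (LiveBLAzer B/G) after 2 h at room temperature. CRE-bla HEK293T cells had received compound plus 0.25 uM (final) NKH477 for 3 h at 37 °C.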

[19] = target: D(2) dopamine receptor (Homo sapiens) (UniProt P14416); test: Dopamine D2 receptor (DRD2) small molecule antagonists, cell-based qHTS assay (AID 1963595; active = well fitted inhibition curve with a large enough effect in the signal ratio in the repeat runs, with a control signal flat; the % refers to the signal ratio)
Method in brief: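 Stable D2 receptor HEK293 line, 24 h after seeding. Compound preincubated 10 min, then quinpirole (12 nM) with forskolin analogue NKH477 (200 nM), 30 min, room temperature. Detection by time-resolved FRET of cAMP.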

[20] = cAMP Responsive Elements (CRE) small molecule agonists, cell-based qHTS assay (AID 1963590)
Method in brief: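 HEK 293T CRE-bla, 2,000 cells/well, 18 h preincubation 37 C/5% CO2; cpds (DMSO) pinned, 3 h; LiveBLAzer B/G FRET substrate, 2 h RT.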
% is scaled to controls: 0 for no effect and ±100 for the full control effect.

Oc1cn2c(n1)Nc1ccc(Cl)c(Cl)c1C2
inactive: activity change, negative = cytotoxicity [1] -5.95% [at 19 µM] | activity, positive = activation [2] -4.99% [at 19 µM] | activity change [3] -1.21% [at 11.8 µM, stronger effect = higher value] | activation [4] 1.57% [at 15.8 µM] | activation [5] 0.199% [at 11.8 µM] | activation [6] -4.43% [at 13.5 µM] | activation [7] -0.253% [at 13.6 µM] | activity change, negative = cytotoxicity [8] -1.56% [at 13.5 µM] | activity change, negative = cytotoxicity [9] -5.66% [at 13.5 µM] | activity change, negative = cytotoxicity [10] -7.7% [at 13.5 µM] | activation [11] 2.32% [at 13.5 µM] | activity, negative = inhibition [12] 4.4% [at 12.7 µM] | activation [13] 4.55% [at 15.9 µM] | activity, negative = inhibition [14] -10.4% [at 12.6 µM] | activation [15] -0.629% [at 15.8 µM] | activity change, negative = inhibition [16] 8.99% [at 19 µM] | activation [17] 1.31% [at 19 µM]

c1ccc(SSc2ccccc2)cc1
inactive: Potency [1] | Potency [3] | outcome [4] | outcome [5] | Potency [6] | Potency [7] | Potency [8] | Potency [9] | Potency [10] | Potency [11] | Potency [12] | Potency [13] | Potency [14] | Potency [15] | Potency [18] | Potency [16] | Potency [17] | Potency [19]
active: Potency [2] 27.5 µM

Nc1c(Cl)cc(Cl)cc1Cl
inactive: Potency [1] | Potency [2] | Potency [3] | outcome [4] | outcome [5] | Potency [6] | Potency [7] | Potency [8] | Potency [9] | Potency [10] | Potency [11] | Potency [12] | Potency [13] | Potency [20] | Potency [18] | Potency [16] | Potency [17] | Potency [19]
active: Potency [15] 8.58 µM

O=C1N(c2ccccc2)c2ccccc2C1(Cc1ccncc1)Cc1ccncc1
inactive: Potency [1] | Potency [2] | Potency [3] | outcome [4] | outcome [5] | Potency [6] | Potency [7] | Potency [8] | Potency [9] | Potency [10] | Potency [11] | Potency [12] | Potency [13] | Potency [15] | Potency [20] | Potency [18] | Potency [16] | Potency [17] | Potency [19]

Cc1c(C)c2c(c(C)c1OC(=O)CCC(=O)OCCO)CC[C@@](C)(CCC[C@H](C)CCC[C@H](C)CCCC(C)C)O2
active: Potency [1] 26.6 µM
inactive: Potency [2] | Potency [3] | outcome [4] | outcome [5] | Potency [6] | Potency [7] | Potency [8] | Potency [9] | Potency [10] | Potency [11] | Potency [12] | Potency [13] | Potency [15] | Potency [17]

CCCCCCCCCCCCC
inactive: Potency [1] | Potency [2] | Potency [3] | outcome [4] | outcome [5] | Potency [6] | Potency [7] | Potency [8] | Potency [9] | Potency [10] | Potency [11] | Potency [12] | Potency [13] | Potency [15] | Potency [20] | Potency [17] | Potency [19]

CNc1c2c(nn1C)CCCC2
inactive: Potency [1] | Potency [2] | Potency [3] | outcome [4] | outcome [5] | Potency [6] | Potency [7] | Potency [8] | Potency [9] | Potency [10] | Potency [11] | Potency [12] | Potency [13] | Potency [15] | Potency [20] | Potency [18] | Potency [17] | Potency [19]

Cc1ccc(/C=N/n2c(-c3ccccc3)csc2=S)cc1
inactive: Potency [1] | Potency [2] | Potency [3] | outcome [4] | outcome [5] | Potency [6] | Potency [7] | Potency [8] | Potency [9] | Potency [10] | Potency [11] | Potency [12] | Potency [13] | Potency [15] | Potency [20] | Potency [18] | Potency [16] | Potency [17] | Potency [19]
